In PubChem BioAssay (EPA / NIEHS):
Active and inactive are the calls of the source. How the source made its calls: active means hit-call score of the fitted dose curve at least 0.9, where 1 is the maximum; inactive means score below 0.9.

Columns and labels:
[1] = ATG_E_Box_CIS: Attagene CIS-FACTORIAL HepG2 Assay for human Enhancer Box (E-box) (AID 2282936); conditions: HepG2 E-box cis-reporter transcription, actives raise or lower the signal
In short: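 DMSO served as negative control and baseline for bidirectional fitting. Human hepatoma HepG2 cells, transiently transfected with cis-reporter constructs, were dosed 24 h; reporter mRNA read by RT-PCR and capillary electrophoresis.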

[2] = ATG_M_61_CIS: Attagene CIS-FACTORIAL HepG2 Assay for M61 Transcription Factor (Internal Marker) (AID 2282937); conditions: HepG2 Attagene CIS-FACTORIAL M61 internal marker reporter; actives raise or lower the signal
In short: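 Cells were transfected with reporter units under cis-regulatory promoters, treated with chemicals for 24 h, then lysed for RNA. Reporter transcripts were quantified by RT-PCR and capillary electrophoresis, and activity was fitted bidirectionally against DMSO.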

[3] = ATG_EGR_CIS: Attagene CIS-FACTORIAL HepG2 Assay for human Early Growth Response 1 (EGR1) (AID 2282938); conditions: HepG2 Attagene CIS-FACTORIAL EGR reporter mRNA; actives raise or lower the signal
In short: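 Endogenous TF activity in HepG2 liver cells was gauged through cis-promoter reporter constructs transiently transfected. After 24 h dosing, reporter mRNA was quantified by RT-PCR and capillary electrophoresis, and curves fitted in both directions versus DMSO.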

[4] = ATG_M_19_CIS: Attagene CIS-FACTORIAL HepG2 Assay for M19 Transcription Factor (Internal Marker) (AID 2282939); conditions: HepG2 Attagene CIS-FACTORIAL M19 internal marker reporter; actives raise or lower the signal
In short: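 Following a 24 h exposure, RNA from transfected HepG2 cells was reverse-transcribed, PCR-amplified with reporter-specific primers, end-labelled with 6-FAM and HpaI-digested before capillary separation. Values represent gain or loss versus DMSO.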

[5] = ATG_Ets_CIS: Attagene CIS-FACTORIAL HepG2 Assay for human Erythroblast Transformation Specific (ETS) (AID 2282941); conditions: HepG2 ETS cis-reporter transcription, actives raise or lower the signal
In short: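 Steps: transfect HepG2 with multiple reporter units; treat compound 24 h; isolate RNA, DNase-treat, reverse-transcribe; PCR-amplify, label with 6-FAM, digest with HpaI; separate by capillary electrophoresis. Activity fitted both directions versus DMSO.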

[6] = target: Hepatocyte nuclear factor 3-beta (Homo sapiens) (UniProt Q9Y261); test: ATG_FoxA2_CIS: Attagene CIS-FACTORIAL HepG2 Assay for human Forkhead box A2 (FOXA2) (AID 2282942); conditions: HepG2 cis-reporter transcription factor activity, 24 h; actives raise or lower the signal
Chain of Hepatocyte nuclear factor 3-beta (Homo sapiens) (Q9Y261 whole entry, looked up): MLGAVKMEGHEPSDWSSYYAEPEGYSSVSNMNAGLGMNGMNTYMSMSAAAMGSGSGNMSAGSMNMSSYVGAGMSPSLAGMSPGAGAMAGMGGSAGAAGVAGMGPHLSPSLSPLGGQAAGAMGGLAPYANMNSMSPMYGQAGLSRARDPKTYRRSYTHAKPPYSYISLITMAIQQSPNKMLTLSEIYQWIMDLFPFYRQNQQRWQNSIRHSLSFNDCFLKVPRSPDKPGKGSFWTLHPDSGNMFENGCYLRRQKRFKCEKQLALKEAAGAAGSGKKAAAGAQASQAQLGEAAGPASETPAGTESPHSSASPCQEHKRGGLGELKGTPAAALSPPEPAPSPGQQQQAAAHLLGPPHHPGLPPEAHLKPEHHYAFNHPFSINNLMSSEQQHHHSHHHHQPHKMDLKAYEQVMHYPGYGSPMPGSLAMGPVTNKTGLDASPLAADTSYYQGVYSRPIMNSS
In short: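 Endogenous transcription factor activity was read in HepG2 cells carrying transiently transfected cis-promoter reporter units. After 24 h dosing, reporter mRNA was quantified by RT-PCR and capillary electrophoresis, and values fitted bidirectionally versus DMSO.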

[7] = ATG_FoxO_CIS: Attagene CIS-FACTORIAL HepG2 Assay for human Forkhead box O (FoxO) (AID 2282943); conditions: HepG2 Attagene cis-reporter, FoxO element, mRNA; actives raise or lower the signal
In short: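 HepG2, transient MRTU transfection (cis element, endogenous TFs). Dose 24 h. TriZol RNA → oligo(dT) RT → PCR → 6-FAM primer extension → HpaI cut → CE. Gain/loss vs DMSO.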

[8] = ATG_GATA_CIS: Attagene CIS-FACTORIAL HepG2 Assay for human GATA Binding Protein (AID 2282944); conditions: HepG2 GATA cis-element reporter, Attagene multiplex mRNA; actives raise or lower the signal
In short: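 DMSO serves as negative control and baseline for bidirectional fitting of reporter mRNA changes. HepG2 cells bearing transiently transfected cis-promoter reporters were exposed 24 h; transcripts detected via RT-PCR and capillary electrophoresis.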

[9] = ATG_GLI_CIS: Attagene CIS-FACTORIAL HepG2 Assay for human Zinc Finger Protein GLI1 (AID 2282945); conditions: HepG2, Attagene cis-factorial reporter mRNA, GLI element; actives raise or lower the signal
In short: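 Bidirectional curve fits relative to DMSO, using reporter mRNA levels from RT-PCR plus capillary electrophoresis. Cells were HepG2 transiently carrying cis-regulated reporter constructs, harvested 24 h after dosing.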

[10] = ATG_ISRE_CIS: Attagene CIS-FACTORIAL HepG2 Assay for human Interferon Regulatory Factor 1 (IRF1) binding to an Interferon-Stimulated Response Element (ISRE) (AID 2282948); conditions: HepG2 ISRE cis-reporter (Attagene), mRNA transcription readout; actives raise or lower the signal
In short: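 Transfected HepG2 (multiple reporter transcription units, cis elements) dosed 24 h. RNA → oligo(dT) RT → PCR → 6-FAM primer extension → HpaI → CE. DMSO = negative control/baseline.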

[11] = ATG_M_32_CIS: Attagene CIS-FACTORIAL HepG2 Assay for M32 Transcription Factor (Internal Marker) (AID 2282949); conditions: HepG2 Attagene cis-factorial M32 reporter, mRNA; actives raise or lower the signal;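 further: background control marker of the multiplexed CIS panel rather than a real target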
In short: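 Internal background marker read-out: RT-PCR/capillary electrophoresis fluorescence of reporter transcripts from transiently transfected HepG2 cells after 24 h chemical exposure. Activity fitted bidirectionally relative to DMSO negative control.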

[12] = ATG_M_06_CIS: Attagene CIS-FACTORIAL HepG2 Assay for M06 Transcription Factor (Internal Marker) (AID 2282950); conditions: HepG2 Attagene CIS-FACTORIAL M06 internal marker reporter; actives raise or lower the signal
In short: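 Fluorescence-labelled RT-PCR products from cis-promoter reporter units, cut with HpaI and resolved by capillary electrophoresis, give the signal. Cells are human HepG2, dosed for 24 h. Serves as background control, fitted relative to DMSO.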

[13] = target: Hypoxia-inducible factor 1-alpha (Homo sapiens) (UniProt Q16665); test: ATG_HIF1a_CIS: Attagene CIS-FACTORIAL HepG2 Assay for human Hypoxia Inducible Factor 1 (HIF1A) (AID 2282951); conditions: HepG2 Attagene cis-factorial HIF1a reporter transcription; actives raise or lower the signal
Chain of Hypoxia-inducible factor 1-alpha (Homo sapiens) (Q16665 whole entry, looked up): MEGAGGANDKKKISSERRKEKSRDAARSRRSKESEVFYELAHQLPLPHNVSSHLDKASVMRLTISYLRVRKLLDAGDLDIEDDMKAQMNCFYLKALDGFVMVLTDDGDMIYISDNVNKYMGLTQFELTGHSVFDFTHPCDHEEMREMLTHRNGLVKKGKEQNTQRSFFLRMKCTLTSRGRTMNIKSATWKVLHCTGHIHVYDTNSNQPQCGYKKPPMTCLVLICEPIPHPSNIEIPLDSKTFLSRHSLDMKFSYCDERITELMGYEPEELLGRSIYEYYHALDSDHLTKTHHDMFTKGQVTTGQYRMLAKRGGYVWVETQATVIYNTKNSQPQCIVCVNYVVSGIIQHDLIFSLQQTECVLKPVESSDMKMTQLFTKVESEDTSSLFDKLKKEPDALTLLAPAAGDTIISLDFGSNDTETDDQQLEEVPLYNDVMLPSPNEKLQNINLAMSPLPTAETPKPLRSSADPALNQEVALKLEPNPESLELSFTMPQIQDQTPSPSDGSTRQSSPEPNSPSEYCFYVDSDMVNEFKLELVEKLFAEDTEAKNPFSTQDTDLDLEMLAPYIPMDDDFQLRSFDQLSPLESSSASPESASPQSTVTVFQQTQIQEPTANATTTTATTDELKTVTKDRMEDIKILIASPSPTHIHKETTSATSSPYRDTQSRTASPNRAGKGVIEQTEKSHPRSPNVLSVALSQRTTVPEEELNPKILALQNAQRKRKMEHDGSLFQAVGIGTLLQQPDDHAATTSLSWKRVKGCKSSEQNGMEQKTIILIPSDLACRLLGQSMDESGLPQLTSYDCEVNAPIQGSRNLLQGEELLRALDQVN
In short: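 Measures endogenous transcription-factor activity through cis-regulated reporter mRNA in HepG2. Cells dosed 24 h; transcripts quantified by RT-PCR with 6-FAM-labelled products separated by capillary electrophoresis; DMSO serves as negative control.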

[14] = target: Hepatocyte nuclear factor 6 (Homo sapiens) (UniProt Q9UBC0); test: ATG_HNF6_CIS: Attagene CIS-FACTORIAL HepG2 Assay for human Hepatocyte Nuclear Factor 6 (HNF6) (AID 2282952); conditions: HepG2 Attagene cis-factorial HNF6 reporter transcription; actives raise or lower the signal
Chain of Hepatocyte nuclear factor 6 (Homo sapiens) (Q9UBC0 whole entry, looked up): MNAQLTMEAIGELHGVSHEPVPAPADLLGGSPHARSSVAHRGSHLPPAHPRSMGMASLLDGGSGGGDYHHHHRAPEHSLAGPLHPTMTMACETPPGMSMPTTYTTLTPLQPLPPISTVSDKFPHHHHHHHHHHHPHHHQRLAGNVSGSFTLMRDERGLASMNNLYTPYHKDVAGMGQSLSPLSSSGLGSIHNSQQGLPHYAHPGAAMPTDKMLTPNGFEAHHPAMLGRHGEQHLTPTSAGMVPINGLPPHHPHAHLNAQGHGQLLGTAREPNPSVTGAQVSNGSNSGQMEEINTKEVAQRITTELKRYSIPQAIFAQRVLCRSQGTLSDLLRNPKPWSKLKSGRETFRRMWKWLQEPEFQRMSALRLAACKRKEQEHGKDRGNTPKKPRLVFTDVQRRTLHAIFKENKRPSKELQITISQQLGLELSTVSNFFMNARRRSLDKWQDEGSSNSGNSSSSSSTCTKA
In short: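 Cells are HepG2 carrying transiently transfected cis-promoter reporter units. Treatment lasts 24 h, after which reporter transcripts are reverse-transcribed, amplified, FAM-labelled and sized by capillary electrophoresis. DMSO serves as baseline.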

[15] = target: Heat shock factor protein 1 (Homo sapiens) (UniProt Q00613); test: ATG_HSE_CIS: Attagene CIS-FACTORIAL HepG2 Assay for human Heat Shock Transcription Factor 1 (HSE) (AID 2282953); conditions: HepG2 HSE cis-reporter, Attagene RNA transcription; actives raise or lower the signal
Chain of Heat shock factor protein 1 (Homo sapiens) (Q00613 whole entry, looked up): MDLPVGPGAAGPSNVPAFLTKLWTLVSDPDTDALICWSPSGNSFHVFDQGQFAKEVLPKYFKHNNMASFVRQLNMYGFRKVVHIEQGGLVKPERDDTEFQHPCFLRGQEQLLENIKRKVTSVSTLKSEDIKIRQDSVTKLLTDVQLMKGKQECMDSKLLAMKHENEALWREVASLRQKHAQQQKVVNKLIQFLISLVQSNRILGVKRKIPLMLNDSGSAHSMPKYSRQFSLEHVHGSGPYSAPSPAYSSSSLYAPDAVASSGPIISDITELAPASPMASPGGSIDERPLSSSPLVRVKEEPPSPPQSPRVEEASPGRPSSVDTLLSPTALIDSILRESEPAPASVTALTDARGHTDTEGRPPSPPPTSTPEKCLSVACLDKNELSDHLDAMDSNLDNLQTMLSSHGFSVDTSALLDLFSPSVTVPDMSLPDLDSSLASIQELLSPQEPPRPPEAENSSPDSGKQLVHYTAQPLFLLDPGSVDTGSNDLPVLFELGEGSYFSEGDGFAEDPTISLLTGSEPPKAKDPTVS
In short: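 After a 24 h incubation with test chemical, transfected HepG2 cells were harvested for RNA; reporter transcripts were measured by RT-PCR and capillary electrophoresis. Values reflect gain or loss of signal relative to DMSO.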

[16] = ATG_MRE_CIS: Attagene CIS-FACTORIAL HepG2 Assay for human Metal Responsive Element (MRE) (AID 2282954); conditions: HepG2 MRE cis-reporter transcription, Attagene multiplex; actives raise or lower the signal
In short: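 After a 24 h chemical exposure, transiently transfected HepG2 cells yield RNA whose reporter sequences are amplified, FAM-labelled and sized by capillary electrophoresis. Curves are fitted bidirectionally relative to DMSO.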

[17] = ATG_PBREM_CIS: Attagene CIS-FACTORIAL HepG2 Assay for human Phenobarbital-responsive Enhancer Module (PBREM) (AID 2282955); conditions: HepG2 PBREM cis-reporter, Attagene multiplexed transcription; actives raise or lower the signal
In short: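 Fluorescence of labelled reporter cDNA fragments, resolved by capillary electrophoresis, gives mRNA induction in transfected HepG2 cells treated for 24 h; DMSO serves as negative control and baseline.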

[18] = target: Bile acid receptor (Homo sapiens) (UniProt Q96RI1); test: ATG_IR1_CIS: Attagene CIS-FACTORIAL HepG2 Assay for human Nuclear Receptor Subfamily 1 Group H Member 4 (NR1H4), IR1 submotif (AID 2282946); conditions: IR1 reporter transcription, actives raise or lower the signal
Chain of Bile acid receptor (Homo sapiens) (Q96RI1 whole entry, looked up, the tested form may be a part): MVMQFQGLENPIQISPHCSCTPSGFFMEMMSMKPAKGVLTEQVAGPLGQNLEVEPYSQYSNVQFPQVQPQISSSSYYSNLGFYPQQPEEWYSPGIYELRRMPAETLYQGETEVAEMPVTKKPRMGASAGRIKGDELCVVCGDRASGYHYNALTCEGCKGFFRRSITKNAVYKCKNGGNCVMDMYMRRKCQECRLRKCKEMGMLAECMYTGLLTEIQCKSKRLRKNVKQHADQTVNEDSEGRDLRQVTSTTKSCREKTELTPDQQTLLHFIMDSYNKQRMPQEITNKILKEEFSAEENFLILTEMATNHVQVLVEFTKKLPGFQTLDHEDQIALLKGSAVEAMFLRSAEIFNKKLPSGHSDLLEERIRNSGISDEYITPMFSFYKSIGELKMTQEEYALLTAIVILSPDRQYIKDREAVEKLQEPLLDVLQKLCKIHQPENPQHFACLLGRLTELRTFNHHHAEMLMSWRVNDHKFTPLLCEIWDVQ
In short: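 Cells (human HepG2) carry transiently transfected cis-promoter reporter transcription units. Compounds are incubated 24 h, total RNA is reverse-transcribed and amplified, and labelled fragments are resolved by capillary electrophoresis. Curves use DMSO as baseline.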

[19] = target: Paired box protein Pax-6 (Homo sapiens) (UniProt P26367); test: ATG_Pax6_CIS: Attagene CIS-FACTORIAL HepG2 Assay for human Paired Box 6 (PAX6) (AID 2282956); conditions: HepG2 CIS-FACTORIAL PAX6 reporter transcription, RNA readout; actives raise or lower the signal
Chain of Paired box protein Pax-6 (Homo sapiens) (P26367 whole entry, looked up): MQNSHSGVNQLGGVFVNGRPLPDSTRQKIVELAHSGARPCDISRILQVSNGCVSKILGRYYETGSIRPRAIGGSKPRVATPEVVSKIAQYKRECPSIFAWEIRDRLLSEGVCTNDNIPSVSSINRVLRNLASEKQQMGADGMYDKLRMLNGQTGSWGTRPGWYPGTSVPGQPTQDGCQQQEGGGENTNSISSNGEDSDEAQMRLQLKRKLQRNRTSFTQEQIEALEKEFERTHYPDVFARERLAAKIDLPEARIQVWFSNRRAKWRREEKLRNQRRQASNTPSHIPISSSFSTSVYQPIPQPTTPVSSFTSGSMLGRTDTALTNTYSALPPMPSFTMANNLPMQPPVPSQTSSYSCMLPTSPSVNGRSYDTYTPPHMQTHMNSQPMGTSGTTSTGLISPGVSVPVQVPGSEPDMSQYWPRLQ
In short: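 Transient MRTU transfection of HepG2 → compound exposure 24 h → TriZol RNA, oligo(dT) RT → PCR, 6-FAM primer extension, HpaI cut → capillary electrophoresis; activity fitted both directions against DMSO.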

Measured: AC50

Nc1cc(Cl)cc(C(=O)O)c1Cl
inactive: [1] | [2] | [3] | [4] | [5] | [6] | [7] | [8] | [9] | [10] | [11] | [12] | [13] | [14] | [15] | [16] | [17]

CC(O)CCO (stereo not given)
inactive: [1] | [2] | [3] | [4] | [5] | [6] | [7] | [8] | [9] | [10] | [11] | [12] | [13] | [14] | [15] | [16]

Nc1ccc(Cl)cc1N
inactive: [1] | [2] | [4] | [5] | [6] | [7] | [9] | [18] | [10] | [11] | [12] | [14]
active: [3] 28.2 µM | [13] 27.6 µM | [16] 22.9 µM

CCCCCCCCOC(=O)c1ccc(C(=O)OCCCCCCCC)c(C(=O)OCCCCCCCC)c1
inactive: [1] | [2] | [3] | [4] | [5] | [6] | [7] | [18] | [10] | [11] | [12] | [14] | [15] | [16]
active: [9] 26.3 µM | [13] 23.7 µM

CC(C)(C)OOC(=O)c1ccccc1
inactive: [1] | [2] | [3] | [4] | [5] | [6] | [8] | [9] | [10] | [11] | [12] | [13] | [14] | [15] | [17]
active: [7] 156 µM | [16] 147 µM | [19] 149 µM

COc1cc(C=O)cc2c1[C@H](COC(N)=O)[C@]1(OC(C)=O)ON2C[C@H]2[C@@H]1N2C(C)=O
active: [1] 0.1 µM | [4] 33.4 µM | [5] 12.4 µM | [6] 62.3 µM | [7] 58.9 µM | [8] 10.8 µM | [10] 540 nM | [13] 0.155 µM | [14] 9.05 µM
inactive: [2] | [3] | [9] | [11] | [12] | [16]

c1ccc(C2CO2)cc1 (stereo not given)
inactive: [1] | [2] | [3] | [4] | [5] | [6] | [7] | [8] | [9] | [10] | [11] | [12] | [13] | [14] | [15] | [16] | [19]

O=[N+]([O-])c1ccc(Oc2ccc(Cl)cc2Cl)cc1
inactive: [2] | [4] | [5] | [6] | [7] | [8] | [9] | [10] | [11] | [12] | [13] | [14]
active: [1] 71.5 µM | [3] 28.3 µM | [16] 50.1 µM | [19] 31.9 µM
